Source: PubChem BioAssay (NCATS)
Results filed as inconclusive are left out. Entries that show only a call come without a potency. Activity calls are given as the source filed them. Calls follow the shape of the dose curve; as a rule, active = well fitted curve in the direction sought with a large enough effect; inconclusive = small, poorly fitted or top-dose-only effect, or another doubt; inactive = no such curve, though single readings can be large; an effect the other way counts as inactive or inconclusive.

molecular target: Aldehyde dehydrogenase, mitochondrial (Homo sapiens) (UniProt P05091); assay: qHTS for Inhibitors of the Aldehyde Dehydrogenase Family (ALDH2) Primary screen (AID 2061308); conditions: ALDH2 enzyme inhibition qHTS, 1536-well; series mostly up to 56 µM; also: nearly all actives have a fitted effect of over 55% in size

Structure (SMILES) | Potency
Cc1cc(NC(=O)Nc2nnc(C3CCCCC3)s2)ccc1Cl | inactive
CCOC(=O)C1CCN(C(=O)C(C)(C)NC(=O)Nc2ccc3c(c2)CCC3)CC1 | inactive
Cc1cc(NC(=O)Nc2nnc(C3CCCCC3)s2)ccc1F | inactive
O=C(Nc1ccc(S(=O)(=O)Nc2nccs2)cc1)C1CC(OCc2ccccc2)C1 (stereo not given) | inactive
Cc1ccc(-c2c(C(=O)CF)n(CCCO)c3ncnc(N)c23)cc1 | inactive
CC(=O)O[C@@H]1CC[C@@]2(C)C(CC[C@]3(C)C2[C@H](O)C=C2[C@H]4[C@@H](C)[C@H](C)CC[C@]4(C)CC[C@]23C)[C@@]1(C)C(=O)O (stereo not given in full) | inactive
CC(C)(C)c1cc(O)c(CN)c(C(C)(C)C)c1 | inactive
CN(C)c1ccc(-c2cc(O)c3ncccc3c2)cc1 | inactive
COC(=O)c1ccc(NC(=O)c2nc3ccccc3n(C)c2=O)cc1 | inactive
O=C(Nc1ccc(-c2nc3ccccc3[nH]2)cc1)c1ccc2sccc2c1 | inactive
C[C@@H]1O[C@@H](O[C@@H]2[C@@H](O)[C@H](O[C@H]3CC[C@@]4(C)C(CC[C@]5(C)C4CC=C4[C@@H]6CC(C)(C)CC[C@]6(C(=O)O[C@@H]6O[C@H](CO)[C@@H](O)[C@H](O)[C@H]6O)CC[C@]45C)C3(C)C)O[C@H](C(=O)O)[C@H]2O)[C@H](O)[C@H](O)[C@H]1O (stereo not given in full) | inactive
O=C1Cc2cc(S(=O)(=O)N3CCN(c4ccc(CO)cc4)CC3)ccc2N1 | inactive
Cc1cc(C)nc(NC(=S)N2CCN(c3ccc(C(F)(F)F)cc3[N+](=O)[O-])CC2)c1 | inactive
CC(=O)Nc1cccc(S(=O)(=O)N2CCN(S(=O)(=O)c3ccc4c(c3)OCCO4)CC2)c1 | inactive
COc1cc(O)c(C(CC(=O)N2CCC(C)CC2)c2ccc(OC)c(OC)c2)c(OC)c1 (stereo not given) | inactive
COc1ccc2nc(-c3ccccc3OC)sc2c1 | inactive
COc1ccc(-c2nc3ccccc3c(=O)n2Cc2ccco2)cc1COc1c(C)cccc1C | inactive
Cc1ccc(OCCn2c(CCNC(=O)c3ccc(C(F)(F)F)cc3)nc3ccccc32)cc1 | inactive
Cc1cnc(-c2ccccc2C(C)C)nc1NCc1ccc(-c2cccc(S(N)(=O)=O)c2)cc1 | inactive
Cc1cccc(-n2cnc3cc(C(=O)N4CCC(Cc5ccccc5)CC4)ccc32)c1 | inactive

Structure (SMILES) | Potency
COc1ccc(OCc2nnc3n2N=C(c2ccccc2)CS3)cc1 | inactive
Cc1cc(C)c(S(=O)(=O)Nc2cccc3cccnc23)c(C)c1 | inactive
COc1c/c(=C2\C=c3ccccc3=N2)[nH]/c1=C\c1[nH]c(C)cc1C | inactive
Cc1cc2c(s1)c1cnn(Cc3c(F)c(F)cc(F)c3F)c(=O)c1n2C | inactive
Cc1cc(C)cc(N2CCN(C(=S)Nc3cc(C)cc(C)n3)CC2)c1 | inactive
Cc1ccc(NS(=O)(=O)c2ccc3c(ccn3C)c2)cc1C | inactive
O=C1CCCC2=C1C(c1[nH]ncc1Cl)N=C(Nc1nc3cc([S+](=O)([O-])N4CCCC4)ccc3o1)N2 (stereo not given) | inactive
CCCn1c(-c2ccc(F)cc2)nc2c(NCCN(C(C)C)C(C)C)nc(C)nc21 | inactive
O=S1(=O)N=C(Oc2ccccc2-c2ccccc2)c2ccccc21 | inactive
Cc1cccc(CNc2ncnc3ccc(-c4ccc5c(c4)OCCO5)cc23)c1 | inactive
CC1CN(c2cc3c(cc2F)c(=O)c(C(=O)O)cn3-c2ccc(F)cc2F)CCN1 (stereo not given) | inactive
COc1cc(O)c(C(CC(=O)N2CCOCC2)c2ccc(OC)c(OC)c2)c(OC)c1 (stereo not given) | inactive
CCOc1ccc(CCNC(=O)c2cccs2)cc1OCC | inactive
O=C1N/C(=C\c2ccco2)C(=O)N1Cc1ccc(F)cc1 | inactive
O=C(Nc1cccc(-c2nn3c(=O)cc(N4CCNCC4)nc3s2)c1)c1ccon1 | inactive
COc1cccc(CN(C)c2ccc([S+](=O)([O-])Nc3nccs3)cc2)c1O | inactive
O=C(Nc1ncc(Cc2ccc(C(F)(F)F)cc2)s1)c1ccco1 | inactive
Cc1ccc(-c2cc(C(=O)Nc3ncco3)c3ccccc3n2)cc1C | inactive
COc1cc(O)c(C(CC(=O)N2CCOCC2)c2ccc(C)cc2)c(OC)c1 (stereo not given) | inactive
Cc1ccc(S(=O)(=O)Nc2cnccc2C(=O)Nc2ccc(-c3nn[nH]n3)cc2)cc1 | inactive

molecular target: Retinaldehyde dehydrogenase 3 (Homo sapiens) (UniProt P47895); assay: qHTS for Inhibitors of the Aldehyde Dehydrogenase Family (ALDH1A3) Primary screen (AID 2061315); conditions: ALDH inhibition qHTS; series mostly up to 56 µM

Structure (SMILES) | Potency
Cc1cc(NC(=O)Nc2nnc(C3CCCCC3)s2)ccc1Cl | inactive
CCOC(=O)C1CCN(C(=O)C(C)(C)NC(=O)Nc2ccc3c(c2)CCC3)CC1 | inactive
Cc1cc(NC(=O)Nc2nnc(C3CCCCC3)s2)ccc1F | inactive
O=C(Nc1ccc(S(=O)(=O)Nc2nccs2)cc1)C1CC(OCc2ccccc2)C1 (stereo not given) | inactive
Cc1ccc(-c2c(C(=O)CF)n(CCCO)c3ncnc(N)c23)cc1 | inactive
CC(=O)O[C@@H]1CC[C@@]2(C)C(CC[C@]3(C)C2[C@H](O)C=C2[C@H]4[C@@H](C)[C@H](C)CC[C@]4(C)CC[C@]23C)[C@@]1(C)C(=O)O (stereo not given in full) | inactive
CC(C)(C)c1cc(O)c(CN)c(C(C)(C)C)c1 | inactive
CN(C)c1ccc(-c2cc(O)c3ncccc3c2)cc1 | inactive
COC(=O)c1ccc(NC(=O)c2nc3ccccc3n(C)c2=O)cc1 | inactive
O=C(Nc1ccc(-c2nc3ccccc3[nH]2)cc1)c1ccc2sccc2c1 | inactive
C[C@@H]1O[C@@H](O[C@@H]2[C@@H](O)[C@H](O[C@H]3CC[C@@]4(C)C(CC[C@]5(C)C4CC=C4[C@@H]6CC(C)(C)CC[C@]6(C(=O)O[C@@H]6O[C@H](CO)[C@@H](O)[C@H](O)[C@H]6O)CC[C@]45C)C3(C)C)O[C@H](C(=O)O)[C@H]2O)[C@H](O)[C@H](O)[C@H]1O (stereo not given in full) | inactive
O=C1Cc2cc(S(=O)(=O)N3CCN(c4ccc(CO)cc4)CC3)ccc2N1 | inactive
Cc1cc(C)nc(NC(=S)N2CCN(c3ccc(C(F)(F)F)cc3[N+](=O)[O-])CC2)c1 | inactive
CC(=O)Nc1cccc(S(=O)(=O)N2CCN(S(=O)(=O)c3ccc4c(c3)OCCO4)CC2)c1 | inactive
COc1cc(O)c(C(CC(=O)N2CCC(C)CC2)c2ccc(OC)c(OC)c2)c(OC)c1 (stereo not given) | inactive
COc1ccc2nc(-c3ccccc3OC)sc2c1 | inactive
COc1ccc(-c2nc3ccccc3c(=O)n2Cc2ccco2)cc1COc1c(C)cccc1C | inactive
Cc1ccc(OCCn2c(CCNC(=O)c3ccc(C(F)(F)F)cc3)nc3ccccc32)cc1 | inactive
Cc1cnc(-c2ccccc2C(C)C)nc1NCc1ccc(-c2cccc(S(N)(=O)=O)c2)cc1 | inactive
Cc1cccc(-n2cnc3cc(C(=O)N4CCC(Cc5ccccc5)CC4)ccc32)c1 | inactive

Structure (SMILES) | Potency
COc1ccc(OCc2nnc3n2N=C(c2ccccc2)CS3)cc1 | inactive
Cc1cc(C)c(S(=O)(=O)Nc2cccc3cccnc23)c(C)c1 | inactive
COc1c/c(=C2\C=c3ccccc3=N2)[nH]/c1=C\c1[nH]c(C)cc1C | inactive
Cc1cc2c(s1)c1cnn(Cc3c(F)c(F)cc(F)c3F)c(=O)c1n2C | inactive
Cc1cc(C)cc(N2CCN(C(=S)Nc3cc(C)cc(C)n3)CC2)c1 | inactive
Cc1ccc(NS(=O)(=O)c2ccc3c(ccn3C)c2)cc1C | inactive
O=C1CCCC2=C1C(c1[nH]ncc1Cl)N=C(Nc1nc3cc([S+](=O)([O-])N4CCCC4)ccc3o1)N2 (stereo not given) | inactive
CCCn1c(-c2ccc(F)cc2)nc2c(NCCN(C(C)C)C(C)C)nc(C)nc21 | inactive
O=S1(=O)N=C(Oc2ccccc2-c2ccccc2)c2ccccc21 | inactive
Cc1cccc(CNc2ncnc3ccc(-c4ccc5c(c4)OCCO5)cc23)c1 | inactive
CC1CN(c2cc3c(cc2F)c(=O)c(C(=O)O)cn3-c2ccc(F)cc2F)CCN1 (stereo not given) | inactive
COc1cc(O)c(C(CC(=O)N2CCOCC2)c2ccc(OC)c(OC)c2)c(OC)c1 (stereo not given) | inactive
CCOc1ccc(CCNC(=O)c2cccs2)cc1OCC | inactive
O=C1N/C(=C\c2ccco2)C(=O)N1Cc1ccc(F)cc1 | inactive
O=C(Nc1cccc(-c2nn3c(=O)cc(N4CCNCC4)nc3s2)c1)c1ccon1 | inactive
COc1cccc(CN(C)c2ccc([S+](=O)([O-])Nc3nccs3)cc2)c1O | inactive
O=C(Nc1ncc(Cc2ccc(C(F)(F)F)cc2)s1)c1ccco1 | inactive
Cc1ccc(-c2cc(C(=O)Nc3ncco3)c3ccccc3n2)cc1C | inactive
COc1cc(O)c(C(CC(=O)N2CCOCC2)c2ccc(C)cc2)c(OC)c1 (stereo not given) | inactive
Cc1ccc(S(=O)(=O)Nc2cnccc2C(=O)Nc2ccc(-c3nn[nH]n3)cc2)cc1 | inactive
